# Shown are actives, neighbours in structure and some others; about 0.46% of the full set was active somewhere.
# PglD DTNB: C. jejuni PglD acetyltransferase inhibitors, primary screen, biochemical, DTNB colorimetric, single point | AID 602405, 2012 | inhibition, % at 12.5 µM | actives 0.098% (n = 360,000) | purified PglD enzyme, DTNB colorimetric CoA detection; in the data active = inhibition above about 16%, passing the limit was not always enough
# ERp5 block: inhibitors of ERp5-driven insulin aggregation, primary screen, biochemical, turbidity, absorbance 650 nm, single point | Protein disulfide-isomerase A6 (Homo sapiens), Q15084 | 90 min | inhibition, % at 9.99 µM | actives 0.05% (n = 350,000);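 active = mean replicate inhibition above about 25%, with every replicate also reaching it, limit read from the data, passing the limit was not always enough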
# ERAP1 HTS inh: human ERAP1 aminopeptidase inhibitors, primary screen, biochemical, single point, plate reader; recombinant ERAP1, Leu-AMC fluorescence, 60 min; AID 652197, 2013; inhibition, % at 10.7 µM; actives 0.15% (n = 340,000); Endoplasmic reticulum aminopeptidase 1 (Homo sapiens), Q9NZ08;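 active = mean replicate inhibition of at least 30%, or all replicates individually reaching that 30% level; inactive = mean below 30% and not every replicate reaching it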
# Target sequence (Q9NZ08 whole entry, looked up): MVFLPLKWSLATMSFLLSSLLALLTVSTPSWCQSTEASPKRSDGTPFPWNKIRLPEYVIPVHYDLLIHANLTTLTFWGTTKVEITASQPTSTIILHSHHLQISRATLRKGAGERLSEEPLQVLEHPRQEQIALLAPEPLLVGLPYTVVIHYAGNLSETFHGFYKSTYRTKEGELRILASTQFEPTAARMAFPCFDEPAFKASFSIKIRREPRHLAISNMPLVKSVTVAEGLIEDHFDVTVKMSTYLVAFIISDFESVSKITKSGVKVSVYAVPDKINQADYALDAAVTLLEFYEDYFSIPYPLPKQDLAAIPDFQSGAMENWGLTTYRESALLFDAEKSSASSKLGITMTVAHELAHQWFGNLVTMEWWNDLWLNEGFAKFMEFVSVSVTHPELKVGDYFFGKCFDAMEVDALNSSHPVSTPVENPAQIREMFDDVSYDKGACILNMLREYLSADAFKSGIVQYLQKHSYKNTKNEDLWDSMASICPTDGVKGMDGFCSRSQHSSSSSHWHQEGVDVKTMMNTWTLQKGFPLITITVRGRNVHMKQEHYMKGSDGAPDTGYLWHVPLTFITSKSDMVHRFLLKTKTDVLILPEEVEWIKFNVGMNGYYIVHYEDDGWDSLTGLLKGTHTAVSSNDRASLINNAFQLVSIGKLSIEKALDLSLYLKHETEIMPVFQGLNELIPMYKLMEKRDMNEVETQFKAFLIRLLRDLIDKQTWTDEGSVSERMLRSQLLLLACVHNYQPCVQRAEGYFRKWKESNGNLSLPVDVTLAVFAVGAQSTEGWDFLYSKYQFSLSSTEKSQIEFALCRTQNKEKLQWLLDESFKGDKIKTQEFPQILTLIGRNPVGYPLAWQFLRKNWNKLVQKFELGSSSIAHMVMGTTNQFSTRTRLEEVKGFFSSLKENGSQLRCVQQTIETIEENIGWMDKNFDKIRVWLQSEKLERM
# CaV13 FRET inh: Disruptors of the CACNA1D IQ motif to Ca2+-dependent inactivation inhibitor domain association, primary screening, Förster resonance energy transfer in intact living …; HEK cells, CFP/YFP FRET ICDI-IQ, plate reader, 10 min; percent FRET-ratio fall versus neutral wells; inhibition, % at 12.3 µM; actives 0.098% (n = 340,000);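 active = mean replicate inhibition of at least 30% and at least 1% of replicates passing that level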
# PDI inh: inhibitors of human PDI, primary screen, biochemical, turbidity, single point, plate reader; Protein disulfide-isomerase (Homo sapiens), P07237; PDI insulin aggregation turbidity, A650, 90 min; inhibition, % at 10 µM; actives 0.052% (n = 350,000); AID 588391, 2011;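 active = mean inhibition across replicates of 30% or more, whatever share of single replicates reach that level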
# PGC1a acetyl inh: inhibitors of PGC1a acetylation signal, primary screen, cell-based, U2OS, AlphaScreen, inhibitor mode. actives 0.17% (n = 350,000). inhibition, % at 15.6 µM. AID 651687, 2012. AlphaScreen anti-acetyl-lysine; with virally co-expressed GCN5 acetyltransferase;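 active = every replicate shows inhibition of at least 40%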
# Hits are given with their value; 0 = inactive; - = not tested or not shown; + = active, no number.
SMILES,PglD DTNB,ERp5 block,ERAP1 HTS inh,CaV13 FRET inh,PDI inh,PGC1a acetyl inh
N#Cc1c2ccc(OCC(=O)NCc3ccco3)cc2n2ccccc12,0,0,0,0,0,0
CC1CCCCN1Cc1c(O)ccc2c(=O)c(-c3nc4ccccc4s3)coc12 (stereo not given),0,0,0,44,0,0
CC(=O)N(C)C[C@H]1Oc2ncc(C#CCC3CCCC3)cc2C(=O)N([C@H](C)CO)C[C@@H]1C,0,0,0,-,-,0
O=C(C[C@H]1CC[C@@H](NC(=O)c2ccncc2)[C@@H](CO)O1)Nc1ccc(-c2ccccc2)cc1,-,0,0,-,-,0
O=c1c2ccc(F)cc2sn1-c1ccccc1,0,0,-,0,0,-
O=C(C1CCCC1)N1C[C@H]2[C@@H](c3ccccc31)[C@H](CO)N2C(=O)c1cccnc1,0,0,0,-,-,0
CCN1C(=O)C2C(c3ccccc3F)NC(Cc3ccc(O)cc3)(C(=O)OC)C2C1=O (stereo not given),0,-,-,0,53,0
COc1ccc(-c2ccc(C3[C@@H]4CN(Cc5cccc(OC)c5)C[C@H]3N4)cc2)cc1 (stereo not given in full),-,0,0,-,-,0
CCN(CC)CCN1C2=C(C(=O)CC(C)(C)C2)C(c2cccc(F)c2)C2=C1CC(C)(C)CC2=O,-,0,0,123,0,0
O=C(C1CCCCC1)N1CC(=O)N2[C@H](CO)[C@@H](c3ccc(-c4cccnc4)cc3)[C@@H]2C1,-,0,0,-,-,0
O=C1c2ccccc2S(=O)(=O)c2cc(N3CCC(C(=O)N4CCCCC4)CC3)ccc21,-,0,0,+,-,-
C=CCNC(=O)[C@@H]1[C@H]2C(=O)O[C@H](c3ccccc3)[C@H](c3ccccc3)N2[C@H](c2ccccc2OCCO)[C@@]12C(=O)N(C(=O)OCCOC)c1ccccc12,0,0,0,-,-,-
COc1ccc(-c2cc(C(F)(F)F)nc(S(=O)(=O)CCCC(=O)Nc3cc(C)on3)n2)cc1OC,-,0,37,0,0,-
O=C1C=CC(=O)c2c(O)c(N3CCN(CCOCCO)CC3)c(Br)c(O)c21,-,0,0,0,0,-
CN1C(=O)c2cc(NC(=O)c3cccs3)ccc2OC[C@H]2O[C@@H](CC(=O)N3CCOCC3)CC[C@@H]21,0,-,-,-,-,0
C/C=C/c1ccc([C@H]2[C@@H](CO)N(S(=O)(=O)CC)[C@H]2CN(C)C(=O)CC)cc1,-,0,0,-,-,-
CC12CCC3c4ccc(O)cc4CCC3C1CCC2=O (stereo not given),0,0,0,0,45,0
CC1(C)CC(N2CCCC2)=CC(=[N+]2CCCC2)C1,0,0,63,0,0,-
CCOc1ccc(C(=O)c2cc3ccc(O)cc3oc2=O)cc1,-,0,0,90,0,-
CC1OC2CC(=O)OC2C2=C1C(=O)c1c(O)cccc1C2=O (stereo not given),0,0,0,-,-,78
C=CCNc1ncnc2c1ncn2[C@H]1CN(Cc2cccc3ccccc23)C[C@@H](CO)O1,0,0,0,0,39,0
O=c1cc2c(nn1Cc1ccc(F)cc1)-c1ccccc1CC2,-,0,0,0,0,-
CCOc1ccc(NC(=O)C2CCCN2C(=O)Oc2ccccc2)cc1 (stereo not given),0,0,57,0,0,-
CC1=C(C(=O)N2CCN(c3cc(C)ccc3C)CC2)C2(CCCCC2)OC1=O,0,0,-,47,0,0
O=[N+]([O-])c1c(NCCCO)cc(Sc2nc3ccccc3s2)c2nonc12,0,0,0,-,0,58
SMILES,PglD DTNB,ERp5 block,ERAP1 HTS inh,CaV13 FRET inh,PDI inh,PGC1a acetyl inh
CC(C)c1ccc(OC(=O)c2cccc(S(=O)(=O)N3CCN(C)CC3)c2)cc1,0,0,106,-,0,0
COc1ccc(/C=N/NC(=O)c2ccc(NC(=O)c3cccc([N+](=O)[O-])c3)cc2)c(C(=O)O)c1OC,0,0,0,0,0,-
CCOc1cccc(-c2c(C(=O)N/N=C/c3ccc(C)o3)nnn2-c2nonc2N)c1,0,27,0,0,0,0
Cc1cc(C)nc(/N=C(\NC(=O)C(C)(C)C)Nc2ccccc2)n1,0,0,-,0,0,0
COc1cc(/C=C/C(=O)OCC(=O)c2ccc3c(c2)NC(=O)CO3)ccc1OC(F)F,0,0,37,0,0,0
C[C@@H]1CN([C@H](C)CO)C(=O)c2cc(NS(C)(=O)=O)ccc2O[C@@H](C)CCCCO[C@@H]1CN(C)CC1CCCCC1,0,0,0,-,-,0
Cc1ccc(S(=O)(=O)OCCC2=CC(=O)CCN2Cc2ccccc2)cc1,0,0,0,0,0,63
Cc1oc(/N=C/c2ccc(F)cc2)c(C#N)c1C,0,0,0,82,0,0
C[C@@H]1CN([C@H](C)CO)S(=O)(=O)c2ccc(C#Cc3ccc(F)cc3)cc2O[C@H]1CN(C)C(=O)CN(C)C,0,0,0,-,-,0
Cc1noc(C)c1S(=O)(=O)Nc1ccc2c(c1)C(=O)N([C@H](C)CO)C[C@@H](C)[C@@H](CN(C)S(=O)(=O)c1ccc(F)cc1)O2,-,0,0,-,-,0
CO[C@@H]1CN(C)C(=O)c2ccc(NC(=O)Nc3cccc(Cl)c3)cc2OC[C@H](C)N(C(=O)Nc2c(C)noc2C)C[C@@H]1C,0,0,0,-,-,-
Fc1ccc(CO/N=C/C2=C(Cl)c3ccccc3CC2)cc1,-,-,-,0,0,79
O=C(Nc1cccc(F)c1)N1CC(=O)N2[C@H](C1)[C@H](c1ccc(C#Cc3cccnc3)cc1)[C@@H]2CO,-,0,0,-,-,0
C/C=C/c1cnc2c(c1)C(=O)N([C@H](C)CO)C[C@H](C)[C@@H](CN(C)S(=O)(=O)c1ccc(OC)cc1)O2,0,0,0,-,-,0
COC(=O)c1cccc(-n2sc3ccccc3c2=O)c1,0,0,86,0,0,0
